The values below come from PubChem BioAssay AID434998 (Southern Research Specialized Biocontainment Screening …, 2010).

A number with no mark means an inactive call. How the calls were made is not given here.

The assay in a line: S. Typhi GFP reporter counter-screen inhibition, SAR follow-up, counter-screen for PhoP regulon inhibitor project, purified and synthesized compounds, round 3 (AID 434998). Particulars: S. typhi GFP reporter fluorescence, high Mg2+ counter-screen, 4 h; series mostly up to 150 µM; inhibition: at the top concentration. For orientation: Counterscreens check selectivity or assay interference.
For orientation: inhibition means the relative decrease from the control value, in per cent. Regarding `O=C(Nc1cccc(F)c1)N1CCCN(Cc2ccccc2F)C1`, the “inhibition” value was 14.9%.

`O=C(Nc1cccc(I)c1)N1CCCN(Cc2ccccc2F)C1`: the “inhibition” value was 18.6%. With `O=C(Nc1ccc(Cl)cc1)N1CCCN(Cc2ccccc2Br)C1` the figure was 1.59%; with `N#Cc1ccccc1NC(=S)NCc1ccc(Cl)cc1`, -7.18%; with `O=C(Nc1cccc(C(F)(F)F)c1)N1CCCN(Cc2ccccc2F)C1`, 18.6%. In the case of `O=C(Nc1ccc(I)cc1)N1CCCN(Cc2ccccc2F)C1` it was 8.77%; in that of `O=C1C2=C(Nc3ccccc3SC2c2cccc(I)c2)c2ccccc21` (centres undefined), -114%; in that of `Cc1cccc(NC(=O)N2CCCN(Cc3ccccc3F)C2)c1`, 15.7%. For `COc1ccccc1CNC(=S)Nc1ccncc1`, the “inhibition” value is 1.37%. With `Cc1ccccc1CNC(=S)Nc1ccncc1`, the “inhibition” value is -0.79%.

Take `S=C(NCCc1ccc(Cl)cc1)Nc1ccncc1`: the “inhibition” value is -10.1%. In the case of `O=C(Nc1ccc(Cl)cc1)N1CCCN(Cc2ccc(Br)cc2)C1` it was 3.12%. In the case of `Cc1ccc(NC(=O)N2CCCN(Cc3ccccc3F)C2)cc1` it was 2.92%. On to `N#Cc1ccc(NC(=S)NCc2ccc(Cl)cc2)cc1`, for which the “inhibition” value is -7.11%.
